This passage reports parasite growth, % of DMSO control results from PubChem BioAssay (NCATS).

This assay is described as follows: qHTS profiling of the MIPE4 collection as inhibitors of Plasmodium falciparum (3D7) proliferation (AID 743344).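 Also: scaled between DMSO vehicle wells and 0.29 µM artemisinin as full inhibition.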 The conditions noted are these: P. falciparum 3D7 in erythrocytes, SYBR Green DNA fluorescence, 72 h; at 28.5 µM unless noted. In outline: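 Parasite DNA was quantified by SYBR Green I fluorescence (ex 485, em 535 nm) after overnight lysis in saponin/Triton buffer at room temperature. Cultures at 0.3% parasitemia and 2.5% hematocrit were first exposed to compound for 72 h at 37 C; signals were normalised to artemisinin (0.29 uM) and vehicle wells.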
A general note: qHTS replaces the single test concentration by a dilution series.
Take `COc1ncnc(NS(=O)(=O)c2ccc(N)cc2)c1OC`: the parasite growth, % of DMSO control was 170%.
On to `CN(C)CCc1c[nH]c2ccc(CS(=O)(=O)N3CCCC3)cc12`, for which the parasite growth, % of DMSO control was 94.3%.
On to `CNS(=O)(=O)CCc1ccc2[nH]cc(C3CCN(C)CC3)c2c1`, for which the parasite growth, % of DMSO control was determined as 97.5%.
The result for `CN1CCN(c2c(F)cc3c(=O)c(C(=O)O)cn4c3c2OCN4C)CC1` reads 90.8%; that for `O=c1cc(O)c(Cl)c[nH]1`, 29%.
Regarding `CCCN[C@H]1CCc2nc(N)sc2C1`, the parasite growth, % of DMSO control worked out at 5.95%.
The same measure for `CC(C)Cn1cnc2c(N)nc3ccccc3c21`: 43.4%; for `CCC(=O)O[C@]1(C(=O)CCl)[C@@H](C)C[C@H]2[C@@H]3CCC4=CC(=O)C=C[C@]4(C)[C@@]3(F)[C@@H](O)C[C@@]21C`: 6.83%.
The result for `CC(=O)Oc1ccccc1C(=O)Nc1ncc([N+](=O)[O-])s1` reads 4.65% [at 57.5 µM].
`C1CCC(C(CC2CCCCN2)C2CCCCC2)CC1` (stereo not drawn): the parasite growth, % of DMSO control was found to be 6.92%.
`Nc1[nH]c(=O)ncc1F` yielded a parasite growth, % of DMSO control of 408%.
The result for `Nc1nc(N)nc(-c2cc(Cl)ccc2Cl)n1` reads 83.2%.
The result for `CO[C@@]12[C@H](COC(N)=O)C3=C(C(=O)C(C)=C(N)C3=O)N1C[C@@H]1N[C@@H]12` reads 6.13%.
`CNC(=O)c1cc(Oc2ccc(NC(=O)Nc3ccc(Cl)c(C(F)(F)F)c3)cc2)ccn1` returned a parasite growth, % of DMSO control of 15.4%.
The same measure for `NC(=O)N1c2ccccc2CC(=O)c2ccccc21`: 92.2%; for `C[C@@H]1CN(c2c(F)c(N)c3c(=O)c(C(=O)O)cn(C4CC4)c3c2F)C[C@H](C)N1`: 55.7% [at 9.64 µM].
`CS(=O)(=O)c1ccc([C@@H](O)[C@@H](CO)NC(=O)C(Cl)Cl)cc1` had a parasite growth, % of DMSO control of 40.4%.
The same measure for `CCc1c2c(nc3ccc(OC(=O)N4CCC(N5CCCCC5)CC4)cc13)-c1cc3c(c(=O)n1C2)COC(=O)[C@]3(O)CC`: 66.3%.
